An excerpt weighted towards active compounds, which were near 5.5% of everything screened.
Mito fusion yeast = qHTS Assay for Small Molecule Inhibitors of Mitochondrial Division or Activators of Mitochondrial Fusion; Potency, µM (highest dose often 46.1 µM), without a hit: at the highest dose growth rescue (activation), actives largely listed as activators; S. cerevisiae fusion-defective mutant growth rescue, CellTiterGlo 48 h; 0.23% of 320,000 active; AID 485298, 2010; further: % of control where 0% means no effect; nearly all actives have a fitted effect of over 45% in size
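Compounds are tested for their ability to restore growth of mitochondrial fusion-defective yeast strains at non-permissive 37C in YPEG medium over 48 hours. Viability is quantified by luciferase luminescence.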
RORg inh = qHTS for inhibitors of ROR gamma transcriptional activity. Nuclear receptor ROR-gamma (Mus musculus), P51450. Drosophila S2 Gal4-RORgamma UAS-luciferase reporter, 20 h. Potency, µM (doses to about 53.6 µM), inactives show at the top dose activity change, negative = inhibition, actives largely listed as inhibitors. 5.4% of 310,000 active; further: on the % scale 0 is the no-effect control and ±100 the full control effect; nearly all actives have a fitted effect of over 60% in size
Target sequence (P51450 whole entry, looked up, the tested form may be a part): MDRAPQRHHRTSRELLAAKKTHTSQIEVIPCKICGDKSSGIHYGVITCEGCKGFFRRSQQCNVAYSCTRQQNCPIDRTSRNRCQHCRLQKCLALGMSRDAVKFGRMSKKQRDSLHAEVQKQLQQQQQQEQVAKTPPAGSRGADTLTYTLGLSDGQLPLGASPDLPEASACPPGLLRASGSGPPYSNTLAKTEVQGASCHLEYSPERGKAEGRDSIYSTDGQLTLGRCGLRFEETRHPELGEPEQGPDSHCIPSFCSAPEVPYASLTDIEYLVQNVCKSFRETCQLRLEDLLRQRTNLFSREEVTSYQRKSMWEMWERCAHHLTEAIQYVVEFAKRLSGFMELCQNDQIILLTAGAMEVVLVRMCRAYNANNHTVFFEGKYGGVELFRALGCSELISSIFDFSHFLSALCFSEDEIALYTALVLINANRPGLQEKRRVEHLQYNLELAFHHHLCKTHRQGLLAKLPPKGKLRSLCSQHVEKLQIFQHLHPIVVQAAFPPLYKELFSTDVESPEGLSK
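Stably transfected Drosophila Schneider cells are the test system, with ROR gamma fused to Gal4 and luciferase under UAS control; luminescence is read after 20 hr of 700 uM copper sulfate induction at ambient temperature.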
uPA generation = qHTS for Inhibitors of Cell Surface uPA Generation | cell surface uPA generation assay, qHTS | Potency, µM (series often up to 38.3 µM), for the others: at the highest dose activity change, negative = inhibition, hits mostly inhibitors | 0.31% of 330,000 active; active means well fitted inhibition curve with a large enough effect; inconclusive means small, poorly fitted or top-dose-only effect; inactive means no such curve, though single readings can be large or run the other way; tested in mouse RAW 264.7 cells; further: on the % scale 0 is the no-effect control and ±100 the full control effect; nearly all actives have a fitted effect of over 55% in size
VP16 counter = VP16 counterscreen qHTS for inhibitors of ROR gamma transcriptional activity. 3.5% of 310,000 active. Potency, µM (doses to about 53.6 µM), for inactives: at the top dose activity, negative = inhibition, usual class: inhibitors. Drosophila S2 Gal4-VP16 UAS-luciferase, luminescence, 20 h;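 further: Gal4-VP16 expression switched on by copper sulfate through the metallothionein promoter; on the % scale 0 is the no-effect control and ±100 the full control effect; nearly all actives have a fitted effect of over 50% in size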
Chronic BCR inh = qHTS Assay to Find Inhibitors of Chronic Active B-Cell Receptor Signaling | ABC-DLBCL IkBa-CBG/CBR reporter, luminescence ratio, 4 h | 0.05% of 340,000 active | Potency, µM (titrated, usually from 46.1 µM), for the others: top-dose activity change, negative = inhibition, most hits filed as inhibitors; active means well fitted inhibition curve with a large enough effect in the signal ratio, with a control signal flat, not every such curve was filed as active; inconclusive means small, poorly fitted or top-dose-only effect, or effect the other way, or a change in a side signal; the % refers to the signal ratio;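 further: plate controls were basal doxycycline-induced cells for no effect and cells given 10 µM MG132 for full effect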
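Cell line TMD8 (human ABC DLBCL), stably expressing tet-inducible CBG68-IkBa fusion and CBR; IMDM/0.5% FBS; cpd up to 46 uM; dox induction, 4 h, 37C/5% CO2; dual luminescence; green/red ratio; MG132 control.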
a7 integrin act = qHTS for Activators of Integrin-Mediated Alleviation for Muscular Dystrophy | 0.064% of 350,000 active | alpha7betagal myoblasts, beta-gal FDG fluorescence, 48 h | Potency, µM (top dose mostly 38.3 µM), for inactives: at the highest dose activation, actives largely listed as activators;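 further: 100% = response of the positive control SU9516; nearly all actives have a fitted effect of over 60% in size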
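alpha7betagal+/- myoblasts (passage 13, 250/well) treated 48 h at 37C with compounds at 1:260 dilution of DMSO stock. Lysed, then beta-galactosidase activity read as FDG fluorescence (ex 480/em 540) after 30 min, with pre-read for autofluorescence.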
Starred values were filed as active, the others as inactive; u = inconclusive; x = not tested or not shown; [ ] = dose if it differs, or a comment. Unless noted, the call rests on the fitted dose curve; in most records, active means well fitted curve in the direction sought with a large enough effect; inconclusive means small, poorly fitted or top-dose-only effect, or another doubt; inactive means no such curve, though single readings can be large; an effect the other way counts as inactive or inconclusive. Potency means the concentration at half of the fitted maximal effect.

SMILES	Mito fusion yeast	RORg inh	uPA generation	VP16 counter	Chronic BCR inh	a7 integrin act
O=C(O)c1cccc(NC(=S)NC(=O)c2ccc3ccccc3c2)c1	8%	10µM*	-4%	7.1µM*	u	-19%
NC(=S)N/N=C/c1cccc(O)c1O	2%	7.1µM*	-17%	u	-8%	3%
Cc1snnc1C(=O)NC(=S)Nc1ccccc1	0%	4.5µM*	3%	5.6µM*	-17%	u
O=C(Nc1nc(-c2ccccn2)cs1)c1ccc([N+](=O)[O-])o1	-11%	u	-9%	u	u	-29%
CCOC(=O)Cc1csc(NC(=S)NC(=O)c2cccc([N+](=O)[O-])c2)n1	-9%	11µM*	7%	u	-11%	4%
COc1cc(NC(=O)c2ccccn2)cc(OC)c1OC	4%	-5%	-12%	-11%	9%	0%
C/C(=N\NC(=O)c1cccc(N/N=C(\C)c2ccco2)c1)c1ccco1	6%	2%	u	-4%	u	5%
NC(=O)c1nsc(C(=O)N(c2ccc(F)cc2)C(C(=O)NCC2CCCO2)c2c[nH]c3ccccc23)c1N (stereo not given)	4%	-113%	-7%	16µM*	-1%	-36%
CCNC(=O)NC(=O)CSc1ccc(S(=O)(=O)N2CCCCC2)cn1	-2%	x	-1%	x	u	-15%
Cc1cc(C)n2cc(CSc3nncn3C)nc2n1	2%	0%	-3%	3%	1%	10%
CC(=O)c1cccc(NC(=S)NCCc2ccc(F)cc2)c1	-4%	u	x	-14%	-5%	0%
CC(C)(C)NC(=O)COC(=O)c1snc(C(=O)NC2CCCCC2)c1N	14%	-37%	-12%	5.6µM*	u	-20%
CCCCc1nc2cc(C(=O)N3CCCC(COC)C3)ccc2o1 (stereo not given)	-1%	37%	0%	16%	1%	-2%
Cc1cnc(C(=O)Nc2ccc(C)c(S(=O)(=O)N3CCCCCC3)c2)cn1	7%	x	-18%	x	-8%	-4%
Cc1cccc(/C=N/NC(=O)c2cccc([N+](=O)[O-])c2)n1	18%	-15%	4%	2%	-1%	17%
CCc1cccc(CC)c1NC(=O)CN1CCN(S(=O)(=O)c2ccccc2)CC1	-1%	x	-8%	x	u	11%
CC(C)C(C(=O)NC1=NCCS1)c1ccc(Cl)cc1 (stereo not given)	-12%	4.5µM*	-4%	u	1%	-6%
COC(=O)c1ccc(COC(=O)c2[nH]c(C)c(C(C)=O)c2C)o1	1%	u	-9%	7.9µM*	u	-9%

Bioassay records as filed in PubChem BioAssay.
